A short description of assay [1]: Cell Viability - LYMP2-025 (AID 976).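 Further: plate controls were DMSO only for no effect and tetraoctylammonium bromide control for full effect.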 In short, it runs like this:
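Human lymphoblastoid LYMP2-025 cells, 2500/well, exposed 24 h at 37 C in complete medium in 1536-well qHTS. Viability as cellular ATP by CellTiter-Glo luminescence; AC50 from Hill fits of concentration-response data.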

Assay [2] in a line: Cell Viability - LYMP2-006 (AID 978). Further: on the % scale 0 is the no-effect control and ±100 the full control effect; nearly all actives have a fitted effect of over 60% in size. Put shortly: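 Concentration-dependent loss of intracellular ATP in a human lymphoblastoid line after 24 hr treatment at 37 C was measured by CellTiter-Glo luminescence, with AC50 values obtained from standard Hill-equation modelling.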
Assay [3] in a line: Cell Viability - LYMP2-007 (AID 979).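 Further: cells exposed to compound for 24 h before reading; 0% = DMSO only and the negative end = 92 µM tetraoctylammonium bromide; nearly all actives have a fitted effect of over 60% in size.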 Put shortly: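 Human lymphoblastoid LYMP2-007 cells (2500/well) preincubated 5 h at 37 C, then treated 24 h at 37 C in complete medium. Viability by CellTiter-Glo ATP luminescence after 30 min at room temperature; AC50 from Hill fits.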
Assay [4] in a line: Cell Viability - LYMP2-008 (AID 980). Further: on the % scale 0 is the no-effect control and ±100 the full control effect; nearly all actives have a fitted effect of over 60% in size. In short, it runs like this:
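LYMP2-008 lymphoblastoid cells (2500/well) plated 5 h, then treated 24 h at 37 C in complete medium. Viability read as intracellular ATP by CellTiter-Glo luminescence after 30 min at room temperature; AC50 from Hill fits.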

A short description of assay [5]: Cell Viability - LYMP2-010 (AID 981). Further: on the % scale 0 is the no-effect control and ±100 the full control effect; nearly all actives have a fitted effect of over 55% in size. Put shortly: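 Human lymphoblastoid LYMP2-010 cells (2500/well) treated 24 h at 37 C in complete medium; viability read as intracellular ATP by CellTiter-Glo luminescence. AC50 from Hill fits of concentration-response data; tetraoctylammonium bromide positive control.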
Assay [6] is described as follows: Cell Viability - LYMP2-012 (AID 982).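 Further: cellular ATP by luciferase luminescence where a drop means cytotoxicity; cells exposed to compound for one day before reading; 0% = DMSO only and full loss = 92 µM tetraoctylammonium bromide; nearly all actives have a fitted effect of over 55% in size.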
Assay [7] in a line: Cell Viability - LYMP2-014 (AID 983).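 Further: plate controls were DMSO only for no effect and 92 µM tetraoctylammonium bromide for full effect; nearly all actives have a fitted effect of over 50% in size.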 In short, it runs like this: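 LYMP2-014 human lymphoblastoid cells, 2500/well, treated 24 h at 37 C in complete medium; viability by CellTiter-Glo ATP luminescence after 30 min at room temperature. AC50 from Hill fits of qHTS concentration-response; tetraoctylammonium bromide positive control.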
Assay [8] can be described thus: Cell Viability - LYMP2-016 (AID 984). Further: on the % scale 0 is the no-effect control and ±100 the full control effect; nearly all actives have a fitted effect of over 55% in size. Put shortly:
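Acute toxicity in a Coriell human lymphoblastoid line is scored as loss of intracellular ATP over 24 h of treatment in complete medium. CellTiter-Glo signal is fitted across concentrations with the Hill equation to give AC50.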

The nature of assay [9]: Cell Viability - LYMP2-018 (AID 985).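 Further: compound exposure lasted 24 hr at 37 °C; plate controls were DMSO only for no effect and tetraoctylammonium bromide at 92 µM for full effect; nearly all actives have a fitted effect of over 50% in size.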 In short, it runs like this: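 Human lymphoblastoid LYMP2-018 cells, 2500/well, settled 5 hr at 37 C then exposed to compound 24 hr at 37 C; intracellular ATP measured by CellTiter-Glo luminescence. AC50 from Hill-equation concentration-response fits.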
Assay [10] can be described thus: Cell Viability - LYMP2-020 (AID 986).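 Further: plate controls were DMSO only for no effect and tetraoctylammonium bromide at 92 µM for full effect; nearly all actives have a fitted effect of over 55% in size.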 Put shortly: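 Human lymphoblastoid LYMP2-020 cells (2500/well) preincubated 5 h at 37 C, then treated 24 h at 37 C. Viability measured as intracellular ATP by CellTiter-Glo luminescence after 30 min at room temperature; AC50 from Hill fits.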
Assay [11] in a line: Cell Viability - LYMP2-022 (AID 987). In short, it runs like this:
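LYMP2-022 lymphoblastoid cells (2500/well, complete medium) were treated with compounds for 24 hours at 37 C; intracellular ATP was then read by CellTiter-Glo luminescence after 30 min at room temperature. AC50 values were derived from Hill-equation fits.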

Assay [12] in a line: Cell Viability - LYMP2-024 (AID 988).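 Further: plate controls were DMSO only for no effect and 92 µM tetraoctylammonium bromide for full effect; nearly all actives have a fitted effect of over 60% in size.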 In short, it runs like this: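 Human lymphoblastoid LYMP2-024 cells (2500/well) rested 5 hr, then treated with compound for 24 hr at 37 C in complete medium. Viability was measured as intracellular ATP by CellTiter-Glo luminescence. AC50 values came from Hill-equation fits.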
Assay [13] addresses Alpha-galactosidase A (Homo sapiens) (UniProt P06280). In words: Counterscreen for Glucocerebrosidase Inhibitors: qHTS Assay for Human alpha-Galactosidase at pH 4.5 (AID 992). Further: 0% is about no effect. In short, it runs like this: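 Read-out is 4-methylumbelliferone fluorescence (365 nm excitation, 440 nm emission) after a pH 10 NaOH/glycine stop. Reactions held 2 nM enzyme and 80 uM substrate at pH 4.5 for 20 min at room temperature.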
Background: Counterscreens check selectivity or assay interference.

A short description of assay [14]: Cell Viability - LYMP1-002 - Assay at 24 hr (AID 993). Further: on the % scale 0 is the no-effect control and ±100 the full control effect. Put shortly: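 Human lymphoblastoid LYMP1-002 cells (2500/well) treated 24 h at 37 °C; viability as intracellular ATP by CellTiter-Glo luminescence. Tetraoctylammonium bromide as positive control; AC50 from Hill-equation fits of qHTS concentration-response.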
Assay [15] can be described thus: Cell Viability - LYMP1-002 - Assay at 40 hr (AID 994). Put shortly:
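LYMP1-002 human lymphoblastoid cells (2500/well, complete medium) were treated with compounds for 40 hr at 37 C. Intracellular ATP was measured by CellTiter-Glo luminescence, and AC50 values came from Hill-equation fits of concentration-response data; tetraoctylammonium bromide was the positive control.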

The target in assay [16] is alpha-glucosidase (Oryza sativa, rice) (UniProt Q653V4). In words: Counterscreen for Glucocerebrosidase Inhibitors: qHTS Assay for Rice alpha-Glucosidase at pH 5.0 (AID 997).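 Further: 0% = full activity with enzyme and -100% = basal without enzyme.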 Put shortly:
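Rice alpha-glucosidase (4 nM final) with 400 uM 4-methylumbelliferyl-alpha-D-glucopyranoside in citrate buffer pH 5.0, 20 min at room temperature, stopped at pH 10; fluorescence 365/440 nm, compounds 0.7 nM–77 uM, AC50 from Hill fits.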

Assay [17] can be described thus: qHTS Assay for Lipid Storage Modulators (AID 1519; calls by dose curve; on activity change, negative = inhibition: on the % scale 0 is the no-effect control and ±100 the full control effect). To be noted: Drosophila S3 cells, BODIPY lipid droplet/cell ratio, laser cytometry, cells loaded with oleic acid. In short, it runs like this: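 Cells seeded at 5,000 per well were treated with compounds over a concentration series and loaded with oleic acid (400 uM, as added). Lipid droplet fluorescence (488 nm excitation, 500-530 nm channel) was read by laser-scanning cytometry and normalized to 20 uM Triacsin C.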
For orientation: Quantitative high-throughput screening tests each substance at several concentrations.

The target in assay [18] is DNA repair nuclease/redox regulator APEX1 (Homo sapiens) (UniProt P27695). In words: qHTS Validation Assay for Inhibitors of the Human Apurinic/apyrimidinic Endonuclease 1 (APE1) (AID 1705;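 further: TAMRA fluorescence gain over two minutes as APE1 cuts a quenched THF abasic duplex; on the % scale 0 is the no-effect control and ±100 the full control effect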). In short, it runs like this: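 Endonuclease activity of human APE1 is followed as dequenching when the enzyme incises a tetrahydrofuran abasic site in a short duplex labelled 5'-TAMRA/3'-BHQ-2 (50 nM final), after 15 min enzyme–compound preincubation at room temperature.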

Assay [19] in a line: Counterscreen for APE1 Inhibitors: Fluorescent Dye Displacement Validation Assay (AID 1707).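 Further: plate controls were ThO with dsDNA and no compound for no effect and ThO without dsDNA for full effect.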 Put shortly: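 ThO 250 nM + dsDNA 50 nM (THF abasic site, 5'-TAMRA), Tris-HCl pH7.5/50mM NaCl/2 mM MgCl2/0.01% Tween-20; compounds pin-transferred; ex 480/em 540 nm endpoint. Neutral = no compound; no-DNA ThO wells = negative control.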
Where [20] appears, read: measured here: cell count channel max response.
Where [21] appears, read: measured here: lipid channel max response.

Where “and” joins values, the source holds several entries; their conditions need not be identical. Equal entries are not always repeated. Records with an inconclusive call do not appear. Calls of active or inactive are those of the source. Unless noted, the call rests on the fitted dose curve; in most records, active means well fitted curve in the direction sought with a large enough effect; inconclusive means small, poorly fitted or top-dose-only effect, or another doubt; inactive means no such curve, though single readings can be large; an effect the other way counts as inactive or inconclusive.

Chain of Alpha-galactosidase A (Homo sapiens) (P06280 whole entry, looked up): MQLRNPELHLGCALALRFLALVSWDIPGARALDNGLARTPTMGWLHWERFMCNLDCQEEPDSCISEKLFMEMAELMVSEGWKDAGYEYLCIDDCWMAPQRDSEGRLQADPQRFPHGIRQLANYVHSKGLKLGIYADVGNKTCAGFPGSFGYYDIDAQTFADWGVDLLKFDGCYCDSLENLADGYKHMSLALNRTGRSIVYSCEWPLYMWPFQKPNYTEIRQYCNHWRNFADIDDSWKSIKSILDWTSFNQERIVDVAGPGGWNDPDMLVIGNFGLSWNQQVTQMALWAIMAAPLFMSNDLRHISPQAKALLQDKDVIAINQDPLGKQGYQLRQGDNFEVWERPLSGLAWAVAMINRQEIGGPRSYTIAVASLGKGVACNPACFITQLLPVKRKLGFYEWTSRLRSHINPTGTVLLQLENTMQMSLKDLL
Chain of DNA repair nuclease/redox regulator APEX1 (Homo sapiens) (P27695 whole entry, looked up): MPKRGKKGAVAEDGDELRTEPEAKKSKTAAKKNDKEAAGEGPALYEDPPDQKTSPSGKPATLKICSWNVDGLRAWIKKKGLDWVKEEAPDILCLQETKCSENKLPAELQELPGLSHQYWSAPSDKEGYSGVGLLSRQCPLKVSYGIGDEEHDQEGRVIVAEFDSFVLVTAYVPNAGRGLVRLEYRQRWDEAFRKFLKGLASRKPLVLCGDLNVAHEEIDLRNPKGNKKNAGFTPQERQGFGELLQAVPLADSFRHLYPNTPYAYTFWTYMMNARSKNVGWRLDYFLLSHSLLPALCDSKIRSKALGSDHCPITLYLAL

As for `Cn1c(=O)c2c(ncn2C)n(C)c1=O`, the compound was called inactive in [1], in assay [2], in assay [3], in [4], in assay [5] and in assay [6]. Besides, the call in [7], in assay [8], in assay [9], in assay [10], in assay [11] and in assay [12] was inactive. The call in assay [13], in assay [14] and in [16] was inactive. Also, the Potency result in assay [15], in assay [18] and in assay [19] was “inactive” throughout. Moreover, in assay [17] (at 57.5 µM (top of the series)), the activity change, negative = inhibition was 9.95% (inactive) and -17.6% (inactive). Besides, the max response in assay [17] (setting [20]) was 6.09% and -15.3%; in assay [17] (setting [21]), 17.2% and -15.6%.

`Cc1cnc(C(=O)NCCc2ccc(S(=O)(=O)NC(=O)NC3CCCCC3)cc2)cn1`: the call in assay [13] and in [16] was inactive. The activity change, negative = inhibition in assay [17] (at 25.7 µM (top of the series)) was 1.51% (inactive); in assay [17] (at 57.5 µM (top of the series)), 0.481% (inactive). Also, the max response in [17] (setting [20]) was -0.601% and 30.7%; in assay [17] (setting [21]), 0.0944% and 30.2%. For the same compound, in assay [18], the Potency entry was “inactive”.

`OCCN1CCN(CCCN2c3ccccc3Sc3ccc(C(F)(F)F)cc32)CC1`: the compound was classed as inactive in [13] and in assay [16]. Moreover, the activity change, negative = inhibition was -3.93% (inactive) in assay [17] (at 25.7 µM (top of the series)); 8.5% (inactive) and -2.13% (inactive) in assay [17] (at 57.5 µM (top of the series)). Besides, the max response in assay [17] (setting [20]) was -9.92% and 24.4% and 4.08%; in [17] (setting [21]) it was -13.1% and 36.3% and -0.526%. The Potency result in assay [18] is “inactive”.

For `O=C(CCCN1CCC(O)(c2ccc(Cl)cc2)CC1)c1ccc(F)cc1`, the call in assay [13] and in assay [16] was inactive. Further, the activity change, negative = inhibition is 0.51% (inactive) in assay [17] (at 25.7 µM (top of the series)) and 7.71% (inactive) in assay [17] (at 57.5 µM (top of the series)). For the same compound, the max response in [17] (setting [20]) was -8.83% and 9.42%; in assay [17] (setting [21]), -10.1% and 21.7%. Also, the Potency entry in [18] was “inactive”.

Take `Nc1ccn([C@H]2CC[C@@H](CO)O2)c(=O)n1`: the compound was called inactive in [1], in [2], in assay [3], in assay [4], in assay [5] and in [6]. Also, the outcome in [7], in assay [8], in assay [9], in [10], in assay [11] and in assay [12] was inactive. Also, the outcome in assay [13], in assay [14] and in assay [16] was inactive. Moreover, the Potency result in assay [15], in assay [18] and in [19] was “inactive” in each case. Also, the activity change, negative = inhibition in [17] (at 57.5 µM (top of the series)) is 0.404% (inactive) and -0.834% (inactive). In addition, the max response in [17] (setting [20]) is -7.59% and -3.68%; in assay [17] (setting [21]) it was -4.32% and -4.82%.

Regarding `COC(=O)Nc1nc2ccc(C(=O)c3cccs3)cc2[nH]1`, the compound was called inactive in assay [13] and in [16]. Moreover, the values for the activity change, negative = inhibition in assay [17] (at 25.7 µM (top of the series)) and in assay [17] (at 57.5 µM (top of the series)) were -7.22% (inactive) and 1.19% (inactive), respectively. The max response in assay [17] (setting [20]) is -4.31% and 9.27%; in assay [17] (setting [21]), -12.3% and 9.44%. In [18], the Potency result was “inactive”.

`COc1ccc2c(c1)c(CC(=O)O)c(C)n2C(=O)c1ccc(Cl)cc1`: the call in assay [1], in assay [2], in assay [3], in assay [4], in assay [5] and in [6] was inactive. For the same compound, the call in assay [7], in [8], in [9], in [10], in assay [11] and in assay [12] was inactive. The compound was called inactive in assay [13], in [14] and in assay [16]. Also, the Potency entry in [15] and in [18] was “inactive” throughout. The activity change, negative = inhibition was 0.248% (inactive) in [17] (at 25.7 µM (top of the series)) and 13.5% (inactive) in assay [17] (at 57.5 µM (top of the series)). For the same compound, the max response is 4.07% and 38% in assay [17] (setting [20]); -0.937% and 62.5% in assay [17] (setting [21]).
